Laboratory results taken from PubChem BioAssay AID623901 (Broad Institute, 2012).
Screen size: about 340,000 compounds; about 470 (0.14%) were called active. The sample holds actives, similar compounds and a random draw of the others, so the mix is not that of the screen. Unmarked numbers belong to inactive results.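 How the source made its calls: active means mean activation of 30% or more, with every replicate also reaching 30%; inconclusive means mean activation of 30% or more but some replicate falls short; inactive means the rest.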

Assay: small molecules raising miR-122 sensor signal – cell-based, Huh7 psiCHECK-miR122, Renilla luciferase, single point, primary screen (AID 623901);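 further: 0% = median of neutral control wells and 100% = median of positive control wells; higher luciferase signal means stronger suppression of miR-122 activity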
Conditions: 48 h, at 12.5 µM, hits give high values

Row | SMILES | activation
1 | C[C@@H]1CN([C@@H](C)CO)S(=O)(=O)c2ccc(C#Cc3ccccc3)cc2O[C@@H]1CN(C)C(=O)Nc1ccccc1 | -3.74%
2 | COc1ccc(-c2cc(NC(C)=O)c3ncc(-c4cc(OC)c(OC)c(OC)c4)n3c2)cn1 | -107%
3 | CCCNc1ncnc2sc(C)c(C)c12 | -122%
4 | CCCN(C)C[C@@H]1Oc2cc(C#CCc3ccccc3)ccc2S(=O)(=O)N([C@H](C)CO)C[C@@H]1C | 7.02%
5 | CCC(=O)N(C)C[C@@H]1Oc2cc(C#C[C@H](C)O)ccc2S(=O)(=O)N([C@@H](C)CO)C[C@H]1C | -2.5%
6 | O=C(CC(F)(F)F)N1C[C@H]2[C@@H](c3ccccc31)[C@H](CO)N2C(=O)Cc1cccnc1 | 33.3% (active)
7 | C[C@@H]1CN([C@H](C)CO)S(=O)(=O)c2ccc(-c3cncnc3)cc2O[C@@H]1CN(C)Cc1ccccn1 | 5.28%
8 | C[C@H]1CN([C@@H](C)CO)S(=O)(=O)c2ccc(Br)cc2O[C@H]1CN(C)Cc1ccccn1 | 4.93%
9 | C[C@H](O)C#Cc1ccc2c(c1)O[C@H](CN(C)Cc1cccnc1)[C@@H](C)CN([C@H](C)CO)S2(=O)=O | -6.12%
10 | Cc1c(-c2ccccc2)cn2c1-c1ccc(C)n1CC2 | -248%
11 | CCC(=O)N(C)C[C@@H]1Oc2ncc(C#C[C@H](C)O)cc2C(=O)N([C@@H](C)CO)C[C@@H]1C | -1.06%
12 | C[C@@H]1CN([C@@H](C)CO)C(=O)c2cc(-c3cncnc3)cnc2O[C@@H]1CN(C)Cc1ccncc1 | -14.3%
13 | COc1ccc(NC(=O)Nc2ccc3c(c2)OC[C@@H](C)NC[C@@H](C)[C@H](OC)CN(C)C3=O)cc1 | 3.26%
14 | CCOC(=O)c1c(C)[nH]c(C)c1S(=O)(=O)NCCCc1ccco1 | -128%
15 | Cc1ccc(C(=O)Nc2ccccc2-c2ccccc2)cc1S(=O)(=O)Nc1ccccc1 | -94%
16 | CCCC#Cc1ccc2c(c1)O[C@H](CN(C)C(=O)CC)[C@@H](C)CN([C@H](C)CO)S2(=O)=O | -45.7%
17 | CCCC#Cc1ccc2c(c1)O[C@@H](CN(C)C(=O)c1cccnc1)[C@H](C)CN([C@H](C)CO)S2(=O)=O | -14.9%

Row | SMILES | activation
18 | CCc1ccc(-c2cc(C)no2)cc1S(=O)(=O)NCCc1ccc(S(N)(=O)=O)cc1 | -124%
19 | C[C@@H]1CN([C@H](C)CO)C(=O)c2cc(-c3ccc(F)cc3)cnc2O[C@@H]1CN(C)Cc1ccc(C(=O)O)cc1 | -8.09%
20 | C[C@H](CO)N1C[C@H](C)[C@H](CN(C)Cc2ccccn2)Oc2ncc(C#CCc3ccccc3)cc2C1=O | -4.42%
21 | CCCNC(=O)N(C)C[C@@H]1Oc2cc(-c3ccccc3)ccc2S(=O)(=O)N([C@H](C)CO)C[C@H]1C | -13.1%
22 | CC1CCCCC1NC(=O)/C(C#N)=C/C=C/c1ccccc1[N+](=O)[O-] (configuration not stated) | -102%
23 | C[C@@H]1CN([C@@H](C)CO)S(=O)(=O)c2ccc(C#C[C@@H](C)O)cc2O[C@@H]1CN(C)C(=O)Cc1ccccn1 | 2.54%
24 | C[C@H]1CN([C@@H](C)CO)C(=O)c2cc(/C=C/c3ccccc3)cnc2O[C@H]1CN(C)Cc1cccc(C(=O)O)c1 | 8.03%
25 | CO[C@@H]1CN(C)C(=O)c2cc(NS(=O)(=O)CC(F)(F)F)ccc2OC[C@H](C)N(C)C[C@H]1C | -2.27%
26 | O=C(NC(Nc1nc2ccc([N+](=O)[O-])cc2s1)(C(F)(F)F)C(F)(F)F)c1ccccc1 | 45.7% (active)
27 | Cc1cc(C)cc(NS(=O)(=O)c2ccc(F)cc2)c1 | -117%
28 | CCC(=O)N1C[C@@H](C)[C@@H](OC)CN(C)C(=O)c2ccc(NC(=O)C3CCCCC3)cc2OC[C@@H]1C | 0.432%
29 | C[C@@H]1CN([C@@H](C)CO)S(=O)(=O)c2ccc(-c3cccc(C(=O)N(C)C)c3)cc2O[C@@H]1CN(C)C(=O)Nc1ccccc1 | -16.6%
30 | C[C@H]1CN([C@@H](C)CO)S(=O)(=O)c2ccc(-c3ccccc3)cc2O[C@H]1CN(C)C(=O)CC1CC1 | 4.7%
31 | CCCC(=O)Nc1ccc2c(c1)C(=O)N(C)C[C@H](OC)[C@@H](C)CN[C@H](C)CO2 | 1.08%
32 | C[C@@H]1CN([C@H](C)CO)S(=O)(=O)c2ccc(C#CCN(C)C)cc2O[C@@H]1CN(C)C(=O)CN(C)C | 5.44%
33 | CO[C@@H]1CN(C)C(=O)c2ccc(NC(=O)C3CCC3)cc2OC[C@H](C)NC[C@H]1C | 1.3%
34 | C[C@@H]1CN([C@@H](C)CO)C(=O)c2cc(-c3ccc(F)cc3)cnc2O[C@@H]1CN(C)Cc1ccc(C(=O)O)cc1 | 1.12%
